D1 allo mod: allosterically modulates the human D1 dopamine receptor | P21728 | B-score at 10 µM | 5.9% of 58,000 active | HEK293 D1, CRE-luciferase, dopamine EC30 potentiation; actives deviate in either direction | AID 641;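 active means luminescence count or its row- and column-corrected plate score outside the 99.7% band of the plate's sample wells, on either side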
ROCK2 inh: ROCK2 (human) kinase inhibition | O75116 | purified ROCK2, Kinase-Glo ATP depletion luminescence | inhibition, % at 6 µM | 0.35% of 60,000 active | AID 604;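 active means inhibition above the screen-wide mean inhibition plus 3 SD, cut at about 18% in these data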
DAT uptake mod: human DAT dopamine uptake with cocaine, either direction; B-score at 10 µM; LLC-PK1 hDAT cells, [14C]-dopamine uptake with cocaine IC80; actives deviate in either direction; Q01959; 1.3% of 110,000 active;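 active means Z score or B-score, a plate-position-corrected score, falls beyond the plate's 99.7% confidence bounds, in either direction; inactive means both scores lie inside the 99.7% bounds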
PKA inh: PKA (human) kinase inhibition. P17612. PKA Kemptide phosphorylation, Kinase-Glo ATP luminescence. inhibition, % at 6 µM. 0.1% of 65,000 active;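 active means inhibition above the screen-wide mean inhibition plus 3 SD, cut at about 21% in these data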
D1 mod confirm: confirmation of human D1 dopamine receptor allosteric modulators. shares compounds with D1 allo mod. HEK293 D1 CRE-luciferase, dopamine EC30 potentiation; hits give high values. luminescence at 10 µM. 88% of 2,200 active. AID 642;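 active means luminescence in either of two replicates above the same-plate mean plus 3 SD of the low-dose dopamine control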
D1 no dopamine: D1 (human) signaling in absence of dopamine; shares compounds with D1 allo mod; HEK293 D1 CRE-luciferase, luminescence, no dopamine; hits give high values; luminescence at 10 µM; 0.8% of 1,900 active; AID 646; in the data active means luminescence above about 3900
Isoprot counter: isoproterenol response counter-screen activity for D1 modulators; shares compounds with D1 allo mod; HEK293 D1 CRE-luciferase, isoproterenol EC30 counter-screen; calls only at 10 µM; 63% of 2,200 active;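 active means luminescence in either replicate above plate mean of wells with a partly effective reference agonist dose plus 3 SD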;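 further: isoproterenol raises cAMP through native beta-adrenoceptor Gs so signal bypasses D1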
Of the large screens only hits and unclear results are named; the others gave an inactive call (follow-up assays come after a bar, where shown). The sample as a whole holds a higher share of hits than the screen did.

Cn1c(=O)[nH]c(=O)c2c1nc(NC1CCCCC1)n2Cc1ccccc1	D1 allo mod 6.8 | D1 mod confirm 8436 | D1 no dopamine inactive | Isoprot counter active
COc1ncnc2c1oc1nc(C(C)C)c3c(c12)CC(C)(C)OC3	D1 allo mod 8.7 | D1 mod confirm 20880 | D1 no dopamine inactive | Isoprot counter active
Cc1cc(C)n(-c2nc3c(c(=O)[nH]c(=O)n3C)n2Cc2cccc(Br)c2)n1	none
CCCCN1C2=NCCCN2c2ccccc21	none (no result: D1 allo mod, ROCK2 inh, PKA inh)
COc1ccc(C(=O)Nc2ccc(Cl)cc2C(=O)N2CCCC(C)C2)cc1 (stereo not given)	none (no result: D1 allo mod, ROCK2 inh, PKA inh)
Clc1ccc(Cn2ncc3c(N4CCCCC4)ncnc32)cc1	none
COc1ccc(NC(=O)C2CC(c3ccc(OC)c(OC)c3)=NO2)cc1OC (stereo not given)	D1 allo mod 7.1 | D1 mod confirm 12656 | D1 no dopamine inactive | Isoprot counter active
Cc1cc(O)c(C=Nc2cccc(Cl)c2)c(=O)o1	D1 allo mod 3.8 | D1 mod confirm 8536 | D1 no dopamine inactive | Isoprot counter inactive
CCOC(=O)C1=C(C)Nc2nc(SC)nn2C1c1ccc(C(=O)OC)cc1 (stereo not given)	D1 allo mod 4 | D1 mod confirm 8432 | D1 no dopamine inactive | Isoprot counter inactive
COc1ccc(N2CCN(S(=O)(=O)c3cccc4cccnc34)CC2)cc1	D1 allo mod 8.7 | D1 mod confirm 19744 | D1 no dopamine inactive | Isoprot counter active
O=C(C1CCCCC1)N1CCC(c2nc3c(nnn3Cc3ccccc3Cl)c(=O)[nH]2)CC1	none (no result: DAT uptake mod)
O=c1[nH]c2ccccc2n1Cc1ccc(Cl)cc1	none (no result: D1 allo mod, ROCK2 inh, PKA inh)
O=C1C(Cl)=C(NCC2CCCO2)C(=O)N1C1CCCCC1 (stereo not given)	D1 allo mod 4.4 | D1 mod confirm 8656 | D1 no dopamine inactive | Isoprot counter inactive
CC1CCN(c2nnc(N)s2)CC1	D1 allo mod 2.8 | D1 mod confirm inactive | D1 no dopamine inactive | Isoprot counter inactive
CCc1nnc2n1N=C(c1ccc(-c3ccc(Cl)cc3Cl)o1)CS2	none (no result: DAT uptake mod)
COc1cccc(-c2nnc(NC(=O)c3ccc(S(=O)(=O)N4CC(C)OC(C)C4)cc3)o2)c1 (stereo not given)	D1 allo mod 2.8 (no result: DAT uptake mod) | D1 mod confirm inactive | D1 no dopamine inactive | Isoprot counter inactive
COC(=O)c1c(-c2cccs2)csc1NC(=O)CN1CCOCC1	D1 allo mod 28 | D1 mod confirm 18224 | D1 no dopamine inactive | Isoprot counter active
CC1(C)CC(=O)C=C(c2ccc3[nH]ccc3c2)C1	none (no result: D1 allo mod, ROCK2 inh, PKA inh)
CSc1nnc(-c2cccs2)n1-c1ccccc1	D1 allo mod 3.7 | D1 mod confirm 17328 | D1 no dopamine inactive | Isoprot counter active
CCOC(=O)c1oc2ccccc2c1NC(=O)CN1CCN(C)CC1	D1 allo mod 3.5 | D1 mod confirm 8308 | D1 no dopamine inactive | Isoprot counter active
CCn1c(SCC(=O)Nc2ccccc2N2CCCCC2)nc2c1c(=O)n(C)c(=O)n2C	D1 allo mod 3.9 | D1 mod confirm 6828 | D1 no dopamine inactive | Isoprot counter inactive
Cc1ccc(Cn2c(-n3nc(C)cc3C)nc3c2c(=O)[nH]c(=O)n3C)cc1	D1 allo mod 3.5 | D1 mod confirm 9484 | D1 no dopamine inactive | Isoprot counter inactive
Nc1ccccc1C#Cc1cnccn1	none (no result: D1 allo mod, ROCK2 inh, PKA inh)
CC(C)n1cnc2c(N(C)c3ccccc3)nc(N(CCN(C)C)Cc3ccccc3)nc21	none (no result: D1 allo mod, ROCK2 inh, PKA inh)
CCCc1nc2scc(-c3ccccc3)c2c(=O)n1N	D1 allo mod 6 | D1 mod confirm 8892 | D1 no dopamine inactive | Isoprot counter inactive
COC(=O)c1ccc(OCCn2cnc3ccccc3c2=O)cc1	D1 allo mod 5.2 | D1 mod confirm 9464 | D1 no dopamine inactive | Isoprot counter inactive
CCOC(=O)c1c(C)[nH]c(C(=O)Cn2c(=O)c3c(ncn3CC)n(Cc3ccccc3)c2=O)c1C	D1 allo mod 13 | D1 mod confirm 20428 | D1 no dopamine inactive | Isoprot counter active
COc1ccc(C2=NOC(C(=O)Nc3ccc(C)cc3)C2)cc1OC (stereo not given)	D1 allo mod 21 | D1 mod confirm 20008 | D1 no dopamine inactive | Isoprot counter active
CC(C)c1[nH]c(=O)c(C#N)c2c1COC(C)(C)C2	none (no result: D1 allo mod, ROCK2 inh, PKA inh)
O=S(=O)(c1cccc(-c2csc(-c3ccccc3)n2)c1)N1CCOCC1	none (no result: D1 allo mod)
CCCCCn1c(SCC(=O)OC)nc2c1c(=O)[nH]c(=O)n2C	D1 allo mod 4.2 | D1 mod confirm 14176 | D1 no dopamine inactive | Isoprot counter inactive
CCCc1nc2oc(C(=O)OCC)c(N)c2c2c1COC(C)(C)C2	none
Cc1ccc(S(=O)(=O)NCCc2ccncc2)cc1	none
CC(C#N)Sc1nc2ccccc2c(=O)n1-c1ccccc1 (stereo not given)	D1 allo mod 9.2 | D1 mod confirm 22624 | D1 no dopamine inactive | Isoprot counter active
CCCNc1nc2c(c(=O)[nH]c(=O)n2C)n1CCC(C)C	D1 allo mod 7.5 | D1 mod confirm 12920 | D1 no dopamine inactive | Isoprot counter active
CCOC(=O)C(CC)Sc1nc2c(c(=O)[nH]c(=O)n2C)n1C/C=C(/C)Cl (stereo not given)	D1 allo mod 8.6 | D1 mod confirm 16300 | D1 no dopamine inactive | Isoprot counter active
COc1ccc(-c2nnc(COc3ccc4ccccc4c3)o2)cc1OC	D1 allo mod 4.9, DAT uptake mod 2.9 (no result: ROCK2 inh, PKA inh) | D1 mod confirm 20456 | D1 no dopamine inactive | Isoprot counter active
c1ccc(Cc2nn3c(COc4ccccc4)nnc3s2)cc1	D1 allo mod 9.1 | D1 mod confirm 17316 | D1 no dopamine inactive | Isoprot counter active
Nc1nnc(N2CCCCC2)s1	none
CCCNc1nc2c(c(=O)[nH]c(=O)n2C)n1Cc1cccc(Br)c1	none (no result: ROCK2 inh)
O=C(Nc1ccc2c(c1)OCO2)c1ccncc1	none
CCOC(=O)C1=C(C)NC(=O)NC1c1cn(-c2ccccc2)nc1-c1cccs1 (stereo not given)	D1 allo mod 2.8 | D1 mod confirm 10976 | D1 no dopamine inactive | Isoprot counter active
COc1ccc(CN/C(C)=C(/C#N)C(N)=O)cc1OC	D1 allo mod 3.5 | D1 mod confirm 7928 | Isoprot counter active
CCOc1ncccc1C(=O)Nc1ccc(Cl)cc1	D1 allo mod 2.5 | D1 mod confirm 12668 | D1 no dopamine inactive | Isoprot counter active
Cc1csc(SCC(=O)c2c(N)n(CC(C)C)c(=O)n(C)c2=O)n1	none (no result: D1 allo mod, ROCK2 inh, PKA inh)
CCn1cnc2scc(-c3ccccc3)c2c1=O	D1 allo mod 15 | D1 mod confirm 14788 | Isoprot counter active
O=C(Cc1ccccc1)Nc1nonc1NC(=O)c1ccccc1	D1 allo mod 4.1 | D1 mod confirm 8752 | D1 no dopamine inactive | Isoprot counter active
